# Results taken from PubChem BioAssay (Tox21).
# Where “and” joins values, the source holds several entries; their conditions need not be identical. Equal entries are not always repeated. Records with an inconclusive call do not appear. Entries that show only a call come without a potency. A structure can be active in one record and inactive in another. Calls of active or inactive are those of the source. Unless noted, calls come from the whole dose curve; as a rule, active = well fitted curve in the direction sought with a large enough effect in the repeat runs; inconclusive = weak or mixed curves; inactive = no such curve, though single readings can be large; an effect the other way counts as inactive or inconclusive.
# Tests used:
# [1] = target: Estrogen receptor beta (Homo sapiens) (UniProt Q92731); assay: qHTS assay to identify small molecule agonists of the estrogen receptor beta (ER-beta) signaling pathway (AID 1259377; active = well fitted activation curve with a large enough effect in the signal ratio in the repeat runs, not every such curve was filed as active; the % refers to the signal ratio)
# Summary of the method: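 Agonist mode cell assay in GripTite HEK293T cells expressing an ER-beta fusion that drives beta-lactamase from an Upstream Activator Sequence; 16 hr compound exposure at 37C, then 2 h LiveBLAzer B/G FRET substrate at room temperature, fluorescence read-out.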
# [2] = target: Estrogen receptor beta (Homo sapiens) (UniProt Q92731); assay: qHTS assay to identify small molecule antagonists of the estrogen receptor beta (ER-beta) signaling pathway (AID 1259378; active = well fitted inhibition curve with a large enough effect in the signal ratio in the repeat runs, not every such curve was filed as active; the % refers to the signal ratio; note: potency is the fitted concentration of half-maximal effect)
# Summary of the method: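 ER-beta-UAS-bla HEK293T (GripTite) cells in 2% charcoal-stripped FBS medium were preincubated 6 hr at 37C, dosed with compound, then stimulated with 1 nM E2 (final) for 16 hr; beta-lactamase reporter read by B/G FRET fluorescence after 2 hr substrate loading.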
# [3] = qHTS assay to identify small molecule agonists of the androgen receptor (AR) signaling pathway in the presence of an antagonist - cell viability counter screen (AID 1259379); note: nearly all actives have a fitted effect of over 25% in size; note: potency is the fitted concentration of half-maximal effect
# Summary of the method: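 In MDA-kb2 cells (human breast carcinoma, MMTV-luciferase), compounds at 15 concentrations plus 3.0uM nilutamide; 16 hr, 37C, 0% CO2; CellTiter-Fluor fluorescence read for viability.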
# [4] = qHTS assay to identify small molecule agonists of the estrogen receptor beta (ER-beta) signaling pathway - cell viability counter screen (AID 1259380); note: nearly all actives have a fitted effect of over 30% in size; note: potency is the fitted concentration of half-maximal effect
# Summary of the method: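 Viability of ER-beta-UAS-bla HEK293T cells was determined by CellTiter-Glo luminescence following 16 hr treatment with test compounds at 37C.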
# [5] = qHTS assay to identify small molecule agonists of the estrogen receptor alpha (ER-alpha) signaling pathway in the presence of an antagonist - cell viability counter screen (AID 1259386);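 note: cells exposed to compounds for 22 h at 37 °C before the viability read; nearly all actives have a fitted effect of over 30% in size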; note: potency is the fitted concentration of half-maximal effect
# Summary of the method: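 Fluorescent CellTiter-Fluor viability signal from VM7Luc4E2 cells, with the reagent added during the final hour of a 22hr compound exposure at 37C in the presence of 10.0nM ICI-182,780.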
# [6] = target: Progesterone receptor (Homo sapiens) (UniProt P06401); assay: qHTS assay to identify small molecule agonists of the progesterone receptor (PR) signaling pathway (AID 1346784; calls by dose curve; note: nearly all actives have a fitted effect of over 30% in size)
# Summary of the method: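 Cells (PR-UAS-bla HEK 293T, GripTite) were plated in assay medium containing 2% charcoal-stripped FBS and incubated 6 hr. Test compounds in DMSO were added for 16 hr at 37C. FRET substrate was then loaded for 2 hr at room temperature before fluorescence reading.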
# [7] = qHTS assay to identify small molecule antagonists of the estrogen receptor beta (ER-beta) signaling pathway - cell viability counter screen (AID 1259382); note: nearly all actives have a fitted effect of over 55% in size; note: potency is the fitted concentration of half-maximal effect
# Summary of the method: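 Tox21 10K library tested in qHTS format on ER-beta-bla HEK293T cells stimulated with 1nM E2; 16 hr treatment at 37C. Same-well CellTiter-Glo luminescence served as the cell viability measure.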
# [8] = target: Thyrotropin receptor (Homo sapiens) (UniProt P16473); assay: qHTS assay to identify small molecule antagonists of the thyroid stimulating hormone receptor (TSHR) signaling pathway (AID 1259385; calls by dose curve; note: nearly all actives have a fitted effect of over 20% in size; note: potency is the fitted concentration of half-maximal effect)
# Summary of the method: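 TSHR-HEK293 cells were plated and held 18 h at 37C/5% CO2, then given compound plus Ro20-1724 and stimulated with TSH at 1.5 ng/mL final. After 30 min at room temperature, cAMP was detected with cAMP-d2/anti-cAMP-cryptate (1 h) by fluorescence.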
# [9] = target: Estrogen receptor (Homo sapiens) (UniProt P03372); assay: qHTS assay to identify small molecule agonists of the estrogen receptor alpha (ER-alpha) signaling pathway in the presence of an antagonist (AID 1259383; calls by dose curve; note: nearly all actives have a fitted effect of over 15% in size; note: potency is the fitted concentration of half-maximal effect; for activation: top concentration of the series differs between compounds)
# Summary of the method: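 In VM7Luc4E2 cells, 4,000 per well, compounds at 15 concentrations were co-incubated 22hr at 37C with 10.0nM final ICI-182,780. Luminescence from the stably transfected 4×ERE-luciferase reporter was recorded 30min after ONE-Glo addition.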
# [10] = qHTS assay to identify small molecule agonists or antagonists of the thyroid stimulating hormone receptor (TSHR) signaling pathway - wild type cell line counter screen (AID 1259384; calls by dose curve)
# Summary of the method: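 Wild-type HEK293 cells were plated 18 h at 37 C/5% CO2, pin-dosed with compound plus Ro20-1724 medium, held 30 min at room temperature, then given cAMP-d2 and anti-cAMP-cryptate; fluorescence was read after 1 h. Fifteen concentrations, triplicate.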
# Sequence of Estrogen receptor beta (Homo sapiens) (Q92731 whole entry, looked up, the tested form may be a part): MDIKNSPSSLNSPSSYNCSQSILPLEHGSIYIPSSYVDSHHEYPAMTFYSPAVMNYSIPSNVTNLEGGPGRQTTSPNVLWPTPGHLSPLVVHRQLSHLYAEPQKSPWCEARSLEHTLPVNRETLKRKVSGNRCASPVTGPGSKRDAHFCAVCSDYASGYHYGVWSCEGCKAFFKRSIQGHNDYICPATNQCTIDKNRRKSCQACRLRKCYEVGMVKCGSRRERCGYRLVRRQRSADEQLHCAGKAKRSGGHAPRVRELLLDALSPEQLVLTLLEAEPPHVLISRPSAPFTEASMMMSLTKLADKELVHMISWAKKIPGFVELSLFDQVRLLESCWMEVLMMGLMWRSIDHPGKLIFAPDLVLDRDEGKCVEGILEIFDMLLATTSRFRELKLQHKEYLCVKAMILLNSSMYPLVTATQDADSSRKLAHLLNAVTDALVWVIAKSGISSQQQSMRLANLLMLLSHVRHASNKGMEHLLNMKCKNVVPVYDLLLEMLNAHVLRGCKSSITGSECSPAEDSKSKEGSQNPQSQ
# Sequence of Estrogen receptor (Homo sapiens) (P03372 whole entry, looked up): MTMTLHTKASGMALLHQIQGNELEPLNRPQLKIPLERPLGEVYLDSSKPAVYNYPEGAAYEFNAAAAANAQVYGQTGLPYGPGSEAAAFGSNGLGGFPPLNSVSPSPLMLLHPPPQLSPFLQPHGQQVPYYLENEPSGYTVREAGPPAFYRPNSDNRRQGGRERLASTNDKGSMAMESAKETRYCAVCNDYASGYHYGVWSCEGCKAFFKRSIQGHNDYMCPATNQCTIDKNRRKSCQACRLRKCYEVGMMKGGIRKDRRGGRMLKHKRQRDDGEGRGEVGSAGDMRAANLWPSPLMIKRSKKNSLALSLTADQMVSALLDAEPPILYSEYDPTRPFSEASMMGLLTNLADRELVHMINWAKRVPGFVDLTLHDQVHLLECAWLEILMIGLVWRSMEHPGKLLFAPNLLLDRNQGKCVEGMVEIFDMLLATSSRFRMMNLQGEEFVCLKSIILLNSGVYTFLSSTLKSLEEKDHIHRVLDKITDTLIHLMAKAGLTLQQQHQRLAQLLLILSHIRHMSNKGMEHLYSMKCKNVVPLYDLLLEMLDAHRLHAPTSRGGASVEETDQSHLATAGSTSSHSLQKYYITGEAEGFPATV
# Sequence of Thyrotropin receptor (Homo sapiens) (P16473 whole entry, looked up): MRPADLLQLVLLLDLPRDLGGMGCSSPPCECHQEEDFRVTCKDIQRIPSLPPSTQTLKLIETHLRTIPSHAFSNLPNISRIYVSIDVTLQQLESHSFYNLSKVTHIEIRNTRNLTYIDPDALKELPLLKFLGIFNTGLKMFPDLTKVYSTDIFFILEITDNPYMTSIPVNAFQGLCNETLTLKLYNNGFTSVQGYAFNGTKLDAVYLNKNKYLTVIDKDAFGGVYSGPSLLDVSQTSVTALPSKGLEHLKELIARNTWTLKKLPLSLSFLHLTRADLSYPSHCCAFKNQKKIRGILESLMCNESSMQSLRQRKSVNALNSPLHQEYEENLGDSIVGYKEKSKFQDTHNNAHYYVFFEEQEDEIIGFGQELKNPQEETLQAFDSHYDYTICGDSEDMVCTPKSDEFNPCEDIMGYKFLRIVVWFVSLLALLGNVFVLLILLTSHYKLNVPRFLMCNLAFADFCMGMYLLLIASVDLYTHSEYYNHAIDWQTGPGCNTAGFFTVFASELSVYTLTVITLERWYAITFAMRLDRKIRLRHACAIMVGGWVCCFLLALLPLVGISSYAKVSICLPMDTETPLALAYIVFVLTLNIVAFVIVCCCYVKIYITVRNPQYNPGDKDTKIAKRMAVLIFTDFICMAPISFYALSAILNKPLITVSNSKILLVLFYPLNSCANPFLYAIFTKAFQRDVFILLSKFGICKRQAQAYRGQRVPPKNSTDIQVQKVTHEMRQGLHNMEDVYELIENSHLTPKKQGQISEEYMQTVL
# Sequence of Progesterone receptor (Homo sapiens) (P06401 whole entry, looked up): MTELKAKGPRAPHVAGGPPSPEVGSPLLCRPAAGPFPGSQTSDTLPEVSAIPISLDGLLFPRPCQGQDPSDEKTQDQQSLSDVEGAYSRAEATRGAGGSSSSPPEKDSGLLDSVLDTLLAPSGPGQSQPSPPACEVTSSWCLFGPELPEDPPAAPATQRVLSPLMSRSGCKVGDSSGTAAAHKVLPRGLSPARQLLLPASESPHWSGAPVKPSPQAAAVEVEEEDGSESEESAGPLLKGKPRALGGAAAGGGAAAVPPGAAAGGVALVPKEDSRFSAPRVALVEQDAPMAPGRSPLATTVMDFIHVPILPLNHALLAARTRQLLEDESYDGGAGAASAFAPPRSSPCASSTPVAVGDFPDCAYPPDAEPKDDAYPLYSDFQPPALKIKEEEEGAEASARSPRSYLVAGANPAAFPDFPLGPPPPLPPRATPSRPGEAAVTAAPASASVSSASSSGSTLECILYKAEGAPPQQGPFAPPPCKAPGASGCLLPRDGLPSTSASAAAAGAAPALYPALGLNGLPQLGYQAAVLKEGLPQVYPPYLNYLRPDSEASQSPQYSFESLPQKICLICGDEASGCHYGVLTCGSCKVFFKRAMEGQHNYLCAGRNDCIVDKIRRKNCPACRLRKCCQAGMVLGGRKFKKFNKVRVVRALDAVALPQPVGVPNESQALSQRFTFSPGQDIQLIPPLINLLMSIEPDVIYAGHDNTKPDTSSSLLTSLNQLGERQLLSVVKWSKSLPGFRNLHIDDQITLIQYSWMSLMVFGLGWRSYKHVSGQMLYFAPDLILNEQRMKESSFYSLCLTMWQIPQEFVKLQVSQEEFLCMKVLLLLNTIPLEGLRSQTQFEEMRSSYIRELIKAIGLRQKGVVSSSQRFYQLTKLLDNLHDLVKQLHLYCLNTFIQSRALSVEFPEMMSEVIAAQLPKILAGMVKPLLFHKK
Compound,outcome [1],Potency [2],Potency [3],Potency [4],Potency [5],Potency [6],Potency [7],Potency [8],Potency [9],Potency [10]
CCC(CO)(CO)COCC(CC)(CO)CO,inactive,inactive,inactive,inactive,inactive,inactive,–,–,–,–
C/C=C/c1ccc(OCC)c(O)c1,inactive,inactive,inactive,inactive,inactive,inactive,inactive,inactive,–,–
CCn1c2ccccc2c2cc(N)ccc21,inactive,inactive,–,17.1 µM (active) and 15.4 µM (active),–,inactive,inactive,–,inactive,inactive
O=Nc1ccc(Nc2ccccc2)cc1,inactive,68.6 µM (active),54.8 µM (active) and 54.5 µM (active),61.4 µM (active) and 48.6 µM (active),–,–,–,–,inactive,–
CNCCC(Oc1ccc(C(F)(F)F)cc1)c1ccccc1 (stereo unspecified),inactive,–,53.8 µM (active) and 26.6 µM (active),26.9 µM (active) and 13.3 µM (active),inactive,–,24 µM (active) and 11.9 µM (active),67.7 µM (active) and inactive,–,inactive
CC1COC(=O)O1 (stereo unspecified),inactive,inactive,inactive,inactive,inactive,inactive,–,inactive,inactive,inactive
Cc1scc2c1N(C(=O)CN1CCN(C)CC1)c1ccccc1NC2=O,inactive,inactive,inactive,inactive,inactive,inactive,–,–,inactive,–
CC(=O)C1=C(C)[C@@H]2C[C@@]3(C1)[C@H](C)CC[C@H]3C2(C)C,inactive,inactive,inactive,inactive,–,inactive,–,–,inactive,–
CCOC(=O)C(C)C(C)=O (stereo unspecified),inactive,inactive,inactive,inactive,inactive,inactive,inactive,–,–,–
Cc1cc(OCCOCC[N+](C)(C)Cc2ccccc2)ccc1C(C)(C)CC(C)(C)C,inactive,–,54.2 µM (active) and 29.8 µM (active),27.1 µM (active) and 13.3 µM (active),–,inactive,21.6 µM (active) and 13.3 µM (active),inactive,inactive,–
CC(C)CCCCCCc1ccc(O)cc1,inactive,–,27.8 µM (active) and inactive,3.92 µM (active) and 61.1 µM (active),27.8 µM (active) and inactive,–,5.54 µM (active) and inactive,–,15.6 µM (active) and 27.3 µM (active),–
Cc1ccc(-c2cc(C(F)(F)F)nn2-c2ccc(S(N)(=O)=O)cc2)cc1,–,–,inactive,60.9 µM (active) and 34.4 µM (active) and inactive,inactive,inactive,61.1 µM (active) and inactive,–,inactive,inactive
CCCOC(=O)c1cc(O)c(O)c(O)c1,inactive,–,inactive,inactive,–,inactive,–,inactive,inactive,inactive
c1ccc2c(c1)CCCC2C1=NCCN1 (stereo unspecified),–,–,inactive,inactive,inactive,inactive,inactive,–,inactive,inactive
NC(N)=Nc1nc(CSCC/C(N)=N/S(N)(=O)=O)cs1,–,–,inactive,inactive,inactive,inactive,inactive,–,inactive,–
O=C(OCc1ccccc1)c1ccc(O)cc1,–,19.3 µM (active),inactive,inactive,inactive,inactive,–,inactive,30.6 µM (active) and 29.8 µM (active),–
CCN1CCCC1CNC(=O)c1cc(S(=O)(=O)CC)c(N)cc1OC (stereo unspecified),–,–,inactive,inactive,–,inactive,inactive,–,inactive,inactive
CC[C@]1(O)C[C@@H]2CN(CCc3c([nH]c4ccccc34)[C@@](C(=O)OC)(c3cc4c(cc3OC)N(C)[C@H]3[C@@](O)(C(=O)OC)[C@H](OC(C)=O)[C@]5(CC)C=CCN6CC[C@]43[C@@H]65)C2)C1,–,–,inactive,inactive,10.6 µM (active),inactive,inactive,inactive,–,inactive
CCCNC(C)C(=O)Nc1ccccc1C (stereo unspecified),–,–,inactive,inactive,inactive,inactive,inactive,–,inactive,inactive
COc1ccc(CCN2CCC(Nc3nc4ccccc4n3Cc3ccc(F)cc3)CC2)cc1,–,–,17.6 µM (active) and 21.1 µM (active),9.9 µM (active) and 23.7 µM (active),–,inactive,9.9 µM (active) and 21.1 µM (active),31.3 µM (active) and inactive,–,inactive
Nc1cc(Cl)c(-c2cc(Cl)c(N)cc2Cl)cc1Cl,–,8.63 µM (active),54.4 µM (active) and 48.6 µM (active),21.7 µM (active) and 24.3 µM (active),inactive,–,–,–,inactive,inactive
CC(C)(c1ccccc1)c1ccc(Nc2ccc(C(C)(C)c3ccccc3)cc2)cc1,–,–,inactive,inactive,inactive,–,inactive,inactive,inactive,–
CCCCCCCCCCCCCC[P+](CCCC)(CCCC)CCCC,–,–,19.2 µM (active) and 15.4 µM (active),17.1 µM (active) and 27.3 µM (active),–,–,19.2 µM (active) and 24.3 µM (active),54.2 µM (active) and 48.6 µM (active),inactive,inactive
Nc1nc2ccccc2[nH]1,–,–,inactive,inactive,inactive,–,inactive,inactive,inactive,–
Cc1c(O)cccc1C(=O)N[C@@H](CSc1ccccc1)[C@H](O)CN1C[C@H]2CCCC[C@H]2C[C@H]1C(=O)NC(C)(C)C,–,–,53 µM (active) and 23.7 µM (active),23.7 µM (active) and 18.8 µM (active),29.8 µM (active) and 11.9 µM (active),inactive,16.8 µM (active) and 23.7 µM (active),inactive,–,inactive
OCCOCCN1CCN(C(c2ccccc2)c2ccc(Cl)cc2)CC1 (stereo unspecified),–,–,53.8 µM (active) and inactive,30.2 µM (active),inactive,–,26.9 µM (active),–,–,inactive
